In the library only some 2.7% were active in any assay of this set; here they are far more common.
Shn3 inh set2: Schnurri-3 reporter inhibition in Clone20 osteoblasts; Clone20 osteoblast Shn3 3'UTR firefly luciferase, 24 h; inhibition, % at 12.5 µM; 360,000 compounds, 0.52% hits;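 active means mean inhibition of at least 75% with every replicate also reaching 75%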
MITF TRPM1 inh: MITF TRPM1 promoter inhibition in SK-MEL-5 cells. SK-MEL-5 TRPM1 promoter luciferase, 24 h. inhibition, % at 12.5 µM. 330,000 compounds, 0.83% hits. AID 488899;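 active means mean inhibition across replicates of 60% or more, whatever share of single replicates reaches that level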
HIF-2a block: blocks HIF-2a reporter activity; 786-0 RCC cells HIF-2a reporter, luciferase luminescence, overnight; inhibition, % at 18.8 µM; 360,000 compounds, 0.72% hits; AID 624352;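 active means inhibition of the luminescence signal of 40% or more relative to plate controls, in a single-dose primary screen at 18.75 µM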
KKLEB tox: CF airway cell cytotoxicity counter-screen; KKLEB CF airway cells viability, ATPlite luminescence, overnight; stronger effect = lower value; cells stimulated with P. aeruginosa culture filtrate; activity change (cytotoxicity), % at 5 µM; 360,000 compounds, 0.36% hits; AID 602141;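 active means corrected activity change at or below -50% at 5 µM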
CF NFkB inh: cystic fibrosis NF-kB activation inhibition. KKLEB NF-kB-GFP reporter, PAF-induced, GFP fluorescence overnight. inhibition, % at 5 µM. 360,000 compounds, 0.86% hits;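 active means at least 50% inhibition at 5 µM, scaled per plate between neutral and stimulator controls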;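 further: PAF is a Pseudomonas aeruginosa culture filtrate used as stimulus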
Peg3 prom inh: Peg3 promoter activity inhibition; HeLa PEG-Prom luciferase reporter, luminescence, overnight; inhibition, % at 20 µM; 360,000 compounds, 1.7% hits; AID 588405;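 active means inhibition of at least 50% at 20 µM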
CF NFkB conf: confirmation of cystic fibrosis induced NF-kB inhibitors; shares compounds with CF NFkB inh; KKLEB CF airway cells, PAF-induced NF-kB-GFP fluorescence, overnight; inhibition, % at 5 µM; 1,300 compounds, 64% hits; AID 602472; in the data active means inhibition above about 40%;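 further: stimulus PAF is a Pseudomonas aeruginosa filtrate and not platelet activating factor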
Of the large screens only hits and unclear results are named; the others gave an inactive call (follow-up assays come after a bar, where shown).

CCCNC(=O)C1(C)CCCN(Cc2csc(-c3ccccc3)n2)C1 (stereo unspecified)	none (no result: MITF TRPM1 inh)
C=C1C[C@H]2[C@@H]3C=C(C)C4=CC(=O)CC[C@]4(C)[C@H]3CC[C@]2(C)[C@@]1(OC(C)=O)C(C)=O	CF NFkB inh 68 | CF NFkB conf inactive
Cc1c([N+](=O)[O-])c2ccc(O)cc2n1-c1ccccc1	CF NFkB inh 68 (no result: Shn3 inh set2) | CF NFkB conf 78
O=C(c1ccccc1)c1c[nH]cc1-c1ccccc1	none
CC(C)(C)c1ccccc1NC(=O)Nc1nc(C(N)c2ccccc2)cs1 (stereo unspecified)	none (no result: MITF TRPM1 inh)
Cc1onc(-c2c(F)cccc2Cl)c1C(=O)Nc1cc(S(=O)(=O)N2CCCCC2)ccc1O	CF NFkB inh 56.0 | CF NFkB conf 47.5
CCCC(=O)N1CCC1(C)C(=O)NS(=O)(=O)c1ccccc1 (stereo unspecified)	none (no result: MITF TRPM1 inh)
Cc1ccc2occ(/C=N/NC(=O)c3ccc(O)cc3)c(=O)c2c1	CF NFkB inh 66 | CF NFkB conf inactive
Cc1cc(C)c(NC(=O)C2C(=O)Nc3ccccc3C(=O)N2C(C)(C)C)c(C)c1 (stereo unspecified)	none (no result: Shn3 inh set2, MITF TRPM1 inh, KKLEB tox, CF NFkB inh, Peg3 prom inh)
Cc1ccc(S(=O)(=O)N2CCOCC2)cc1C(=O)NCCCN1CCCC1=O	none (no result: MITF TRPM1 inh)
Cc1ccc2occ(/C=N/NC(=O)c3ccccc3Br)c(=O)c2c1	CF NFkB inh 57 | CF NFkB conf 57
CC(C)(C)c1ccc(S(=O)(=O)NC(=O)C2(C)CCN2C(=O)Cc2ccc(-c3ccccc3)cc2)cc1 (stereo unspecified)	none (no result: MITF TRPM1 inh)
Cc1ncc(CO)c2c1Oc1nc(-c3ccccc3)nc(SCC(=O)N3CCCCC3)c1C2	CF NFkB inh 85, Peg3 prom inh 64 | CF NFkB conf inactive
Cc1cccc(C(=O)N2[C@@H](C(C)C)COc3cc(Br)ccc3S2(=O)=O)c1	CF NFkB inh 61, Peg3 prom inh 57 | CF NFkB conf 59
Cc1nc2ccc(C(=O)Nc3ccc4c(c3)OCC(=O)N4)cn2c1N(C)C(=O)CCc1ccccc1	none (no result: MITF TRPM1 inh)
O=C(c1[nH]c(C(F)(F)F)nc1-c1ccccc1)N1CCN(Cc2c(F)cccc2Cl)CC1	none (no result: MITF TRPM1 inh)
O=C(Nc1ccc(N2CCN(C(=O)c3ccccc3F)CC2)cc1)c1cncc(Br)c1	CF NFkB inh 68.9 | CF NFkB conf 76.3
CCOc1ccccc1C(=O)N/N=C/c1coc2ccc(C)cc2c1=O	CF NFkB inh 71 | CF NFkB conf inactive
Cc1ccnc(NC(=O)CCCOc2cc(=O)n(C)c3ccccc23)c1	CF NFkB inh 70.6, Peg3 prom inh 92.2 | CF NFkB conf 75.8
CN1C2C=CC(=O)C1C1C(=O)N(c3ccccc3)C(=O)C12 (stereo unspecified)	CF NFkB inh 62 (no result: MITF TRPM1 inh) | CF NFkB conf inactive
CC1C(=O)N(Cc2cn(CC3CCCCC3)nn2)CCS(=O)(=O)N1Cc1ccc(-c2ccccc2)cc1 (stereo unspecified)	none (no result: MITF TRPM1 inh)
CC(NC(=O)C12CC3CC(CC(C3)C1)C2)C(=O)N/N=C/C1=C(N2CCOCC2)C(=C\c2cccc([N+](=O)[O-])c2)/CC1 (stereo unspecified)	none
CCOC(=O)C(c1nc2ccccc2[nH]1)n1c(-c2ccccn2)nc2ccccc21 (stereo unspecified)	none (no result: MITF TRPM1 inh)
C=CC(=O)N1c2ccccc2Sc2ccc(NC(=O)OCC)cc21	CF NFkB inh 79.9, Peg3 prom inh 94.8 | CF NFkB conf inactive
CC(C)(CO)CNc1ccn2nccc2n1	CF NFkB inh 53 (no result: MITF TRPM1 inh) | CF NFkB conf 60
Cc1ccccc1-c1ccc(CN2C(C)C(=O)N(Cc3cn(Cc4ccco4)nn3)CCS2(=O)=O)cc1 (stereo unspecified)	CF NFkB inh 60 (no result: MITF TRPM1 inh) | CF NFkB conf inactive
CC(=O)N1CCc2c(sc(NC(=O)c3ccc([N+](=O)[O-])o3)c2C(N)=O)C1	Shn3 inh set2 99.5, CF NFkB inh 95.6, Peg3 prom inh 97.2 (no result: MITF TRPM1 inh) | CF NFkB conf inactive
COc1ccc(OC)c(S(=O)(=O)NCC(c2ccco2)S(=O)(=O)c2ccccc2)c1 (stereo unspecified)	CF NFkB inh 50 | CF NFkB conf inactive
CCC(CO)Oc1cc(NCc2ccc(F)cc2)c2ncn(C(C)C)c2c1 (stereo unspecified)	none
ON=C1c2ccccc2-c2cc(Br)ccc21	CF NFkB inh 78 | CF NFkB conf 73
COc1ccc(-c2cn[nH]c2-c2ccc(OCc3ccc([N+](=O)[O-])cc3)cc2O)cc1	CF NFkB inh 70 | CF NFkB conf 82
Cc1ccc(S(=O)(=O)Nc2cccc3ncccc23)s1	MITF TRPM1 inh 100, HIF-2a block 80, CF NFkB inh 83, Peg3 prom inh 103 | CF NFkB conf 109

Bioassay records deposited in PubChem BioAssay by several laboratories.
